In PubChem BioAssay AID504652 (National Center for Advancing Translational Sciences (NCATS), 2011):
The whole screen tested about 360,000 compounds, of which about 11,000 (3.1%) were called active. The sample holds actives, similar compounds and a random draw of the others, so the mix is not that of the screen. Rule as the data show it: active = activity change below about -30%; inactive = the rest.

Target: D(1A) dopamine receptor (Homo sapiens) (UniProt P21728)
Test: Antagonist of Human D 1 Dopamine Receptor: qHTS
Details: HEK293 TREx D1 cells, calcium flux, dopamine EC80; at 10 µM; active compounds read low
How it was run: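 Antagonism measured as reduced calcium response to an EC80 dopamine addition following 180 s compound pre-read; cells were inducible HEK293 Trex D1 plated overnight at 30 C, read kinetically at 1 cycle/sec.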
% is scaled to controls: 0 for no effect and ±100 for the full control effect.

D(1A) dopamine receptor (Homo sapiens), sequence (P21728 whole entry, looked up): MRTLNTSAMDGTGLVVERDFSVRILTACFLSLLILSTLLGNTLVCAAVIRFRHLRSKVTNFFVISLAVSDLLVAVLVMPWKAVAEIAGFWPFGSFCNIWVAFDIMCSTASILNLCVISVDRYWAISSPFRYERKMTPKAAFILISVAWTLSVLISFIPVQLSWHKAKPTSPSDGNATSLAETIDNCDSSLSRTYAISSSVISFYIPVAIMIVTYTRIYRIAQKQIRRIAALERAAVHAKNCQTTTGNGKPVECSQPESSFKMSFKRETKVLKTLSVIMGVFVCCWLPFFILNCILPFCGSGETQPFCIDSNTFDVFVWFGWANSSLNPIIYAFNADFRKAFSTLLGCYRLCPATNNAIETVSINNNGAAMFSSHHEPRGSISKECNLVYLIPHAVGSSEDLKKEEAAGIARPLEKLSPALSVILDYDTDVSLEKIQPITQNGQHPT

Activity change, negative = inhibition, active:
CCOc1ccc(N(CC(=O)NCCc2ccc(F)cc2)S(=O)(=O)c2ccccc2)cc1 -32.1%
CC(=O)Nc1ccc2nc(SCCOc3cc(C)cc(C)c3)sc2c1 -35.7%
CC(C)(C)NC(=O)NC(=O)COC(=O)Cc1ccc(Cl)cc1Cl -36.3%
O=C1CSc2ccc(S(=O)(=O)NCc3ccccc3)cc2N1 -44.7%
O=C(O)C1CCN(c2ccc([N+](=O)[O-])cc2[N+](=O)[O-])CC1 -34.9%
O=C(Cc1csc(Nc2nc(=S)[nH]c3ccccc23)n1)NCCCN1CCN(c2cccc(Cl)c2)CC1 -56.6%
CCOC(=O)N1CCN(CC(=O)c2ccc3c(c2)CCN3)CC1 -32.2%
N/C(=N\OC(=O)Nc1ccccc1)c1ccno1 -30.9%
[O-][n+]1onc2c1CCc1[nH]c(-c3ccccc3)nc1-2 -44.1%
CCOC(=O)c1c(NC(=O)CSc2cn(CC)c3ccccc23)sc2c1CCC2 -30.9%
O=C1c2cccc3c([N+](=O)[O-])ccc(c23)C(=O)N1CC1CCCO1 (stereo unspecified) -30.6%
Cc1ccc2nc(N(CCN(C)C)C(=O)C3=COCCO3)sc2c1 -34.5%
CCN(CC)CCNc1ncnc2c1cnn2-c1cc(Cl)ccc1C -31%

Activity change, negative = inhibition, inactive:
Cc1ccc(CNC(=O)COc2ccc3c(c2)CCC3)cc1 0.495%
CCN(CCCNC(=O)c1c(C)oc2ncn(CC(C)C)c(=O)c12)Cc1ccccc1 0.919%
CCOc1cc(C2C(C(=O)c3ccco3)=C(O)C(=O)N2Cc2ccccc2)ccc1O (stereo unspecified) 9.97%
COc1ccc(CNC(=O)COC(=O)c2c(C)nn(-c3ccccc3)c2C)cc1OC -26%
O=C(Nc1ccncc1)Nc1ccc(F)cc1 9%
CCOc1ccc(N(CC)C(=O)C2CCN(S(=O)(=O)c3cccc4nonc34)CC2)cc1 -22%
Cc1nnc(NC(=O)C(c2ccccc2)c2ccccc2)s1 0.172%
Cc1cccc(-c2ncc(CN3CCC(CO)(CCCc4ccccc4)CC3)cn2)c1 16.2%
COc1cc(C2c3c(oc4ccccc4c3=O)C(=O)N2c2nc(C)c(C)s2)ccc1O (stereo unspecified) 6.01%
CCN(C(=O)CSc1nnc(-c2ccncc2)o1)c1ccccc1 -3.41%
O=C(NCCCN1CCCC1=O)c1cccc(S(=O)(=O)NCc2ccccc2)c1 -24.9%
CCc1ccc(S(=O)(=O)n2ccnc2)cc1 -16.9%
O=C(CSc1ncc(CO)n1Cc1ccc(F)cc1)NCc1ccco1 -2.59%
COc1cc(C)c(S(=O)(=O)N2CCOCC2)c(C)c1C -2.39%
O=C(O)c1ccc2c(c1)N(Cc1ccc(F)cc1)C(=O)c1ccccc1S2=O (stereo unspecified) -20.6%
COc1ccc(CCN2C(=O)c3[nH]nc(-c4ccccc4O)c3C2c2ccc(C)cc2)cc1OC (stereo unspecified) -3.51%
Cc1n[nH]c(C)c1S(=O)(=O)N1CCCC(C(=O)NCC2COc3ccccc3O2)C1 (stereo unspecified) 4.33%
CCN(C(=O)CN1C(=O)/C(=C/c2ccc(F)cc2)SC1=S)C1CCS(=O)(=O)C1 (stereo unspecified) 6.56%
COC(=O)c1ccc(C2C(C(=O)Nc3ccccc3)=C(C)Nc3nc4ccccc4n32)cc1 (stereo unspecified) 6.56%
Nc1nc(NC(=O)/C=C/c2ccc(F)cc2)nn1-c1ccccc1 8.35%
Fc1ccccc1C(c1nnnn1Cc1ccc2c(c1)OCO2)N1CCN(Cc2ccccc2)CC1 (stereo unspecified) 19.9%
COc1ccccc1CNC(=O)CCn1c(=O)c2ccccc2n(CC(=O)Nc2ccc(Br)cc2F)c1=O 0.197%
Cc1ccc(OCC(=O)OCc2cc(=O)n3nc(C4CC4)sc3n2)cc1C 5.56%
O=S(=O)(NCC(c1ccccc1)N1CCc2ccccc21)c1ccccc1 (stereo unspecified) 6.46%
COc1ccc(OC)c(-c2nc(C(N)=O)c3c(n2)n(-c2ccc4c(c2)OCO4)c(=O)n3C)c1 -6.79%
CCn1c(SCc2cc(=O)n3ccsc3n2)nc2ccccc21 -2.02%
COC(=O)c1ccc2c(c1)N(CC(=O)Nc1ccc(C)c(C)c1)C(=O)c1ccccc1S2 10.3%
O=C(CSc1ccc([N+](=O)[O-])cn1)Nc1ccc(N2CCOCC2)cc1 0.609%
Cn1c(CNc2nc(-c3ccccc3)cs2)nnc1SCC(=O)c1ccccc1 -24.4%
CCCN1C(=O)C(O)(CC(=O)c2ccc(CC)cc2)c2cc(Br)ccc21 (stereo unspecified) -2.04%
COc1ccc(-c2nn(CC(=O)NC3CCCC3)c3c2cnc2ccc(F)cc23)cc1 -17.2%
CCOC(=O)c1c(S(=O)(=O)NCC(=O)Nc2ccc(Cl)c(C(F)(F)F)c2)c(C)n(C)c1C -17.1%
O=C1C(=O)N(CCCO)C(c2ccccc2)/C1=C(\O)c1ccc(Br)cc1 (stereo unspecified) -7%
CCOC(=O)c1cnc(-n2nc(C)cc2C)nc1NNc1cc(C)nc(-c2ccccc2)n1 -5.98%
CC(NC(=O)Nc1ccccc1)c1ccccc1 (stereo unspecified) 5.33%
O=C1OC(C(=O)Nc2cccc(Br)c2)Cc2ccccc21 (stereo unspecified) 3.01%
COc1ccccc1C(=O)Nc1c(C(=O)Nc2ccc(C)cc2)oc2ccccc12 2.57%
COCCNC(=O)c1cc(-c2cccc(Cl)c2)on1 -5.13%
CCn1cc2nc(SCc3ccccc3Cl)n(CCc3ccccc3)c(=O)c2n1 19.6%
COc1ccc(O)c(C(=O)c2cnc3c(c2)c(-c2ccc(F)cc2)c(C#N)c(=O)n3C)c1 0.727%
CC(=O)c1ccc(NC(=O)C2CC(=O)Nc3nc4ccccc4n32)cc1 (stereo unspecified) -16%
CN(Cc1ccccc1)C(=O)COc1ccccc1 2.23%
Clc1ccc(CSc2nncn3c2cc2occc23)cc1 -0.2%
COc1ccc(C(=O)OCC(=O)Nc2cccc(C(C)=O)c2)cc1OC -4.31%
CCOc1ccc(-c2nonc2NC(=O)c2oc3ccc(CC)cc3c2C)cc1 -6.14%
CCOc1cccc(NC(=O)CSc2ncc(-c3ccc(Cl)cc3)[nH]2)c1 -2.12%
COc1ccccc1-c1noc(-c2ccc(NCc3ccccc3)c([N+](=O)[O-])c2)n1 4.22%
Cc1ccc(S(=O)(=O)n2nc(C)c(S(=O)(=O)N3CCCCCC3)c2C)cc1 17.9%
